# PubChem BioAssay (NCATS)
# “And” between values parts separate entries of the source, which are not always exact repeats. Equal entries are not always repeated. Results filed as inconclusive are left out. The source made the active and inactive calls. Unless noted, calls follow the shape of the dose curve; as a rule, active = well fitted curve in the direction sought with a large enough effect; inconclusive = small, poorly fitted or top-dose-only effect, or another doubt; inactive = no such curve, though single readings can be large; an effect the other way counts as inactive or inconclusive.
# Tests used:
# [1] = qHTS assay for small molecule agonists of retinoid X receptor alpha signaling (AID 588544; calls by dose curve;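 as to activation: 0% = DMSO basal wells and 100% = reference agonist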); details: HEK293T RXRa-UAS-bla, beta-lactamase reporter, 18 h; 530 nm emission
# [2] = target: Retinoic acid receptor RXR-alpha (Homo sapiens) (UniProt P19793); assay: as above; details: HEK293T RXRa-UAS-bla, beta-lactamase reporter, 18 h; series mostly up to 76.7 µM
# Chain of Retinoic acid receptor RXR-alpha (Homo sapiens) (P19793 whole entry, looked up): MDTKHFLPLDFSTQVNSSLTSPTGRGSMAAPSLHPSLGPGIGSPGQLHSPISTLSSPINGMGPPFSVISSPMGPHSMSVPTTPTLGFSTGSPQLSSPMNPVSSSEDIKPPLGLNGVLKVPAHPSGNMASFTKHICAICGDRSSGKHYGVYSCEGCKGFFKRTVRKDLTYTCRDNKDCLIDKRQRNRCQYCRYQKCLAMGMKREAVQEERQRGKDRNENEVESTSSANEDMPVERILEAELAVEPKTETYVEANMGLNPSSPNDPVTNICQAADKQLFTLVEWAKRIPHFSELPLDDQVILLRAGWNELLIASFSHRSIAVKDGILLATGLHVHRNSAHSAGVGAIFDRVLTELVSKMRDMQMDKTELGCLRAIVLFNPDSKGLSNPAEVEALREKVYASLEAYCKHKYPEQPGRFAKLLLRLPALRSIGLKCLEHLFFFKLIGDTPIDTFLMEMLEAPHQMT
# [3] = target: Thyroid hormone receptor beta (Homo sapiens) (UniProt P10828); assay: qHTS assay for small molecule agonists of thyroid hormone receptor beta signaling (AID 588545; calls by dose curve); details: TR-UAS-bla GripTite HEK 293, beta-lactamase ratio, agonist mode, 18 h, percent of T3 response, DMSO as zero; series mostly up to 76.7 µM
# Chain of Thyroid hormone receptor beta (Homo sapiens) (P10828 whole entry, looked up): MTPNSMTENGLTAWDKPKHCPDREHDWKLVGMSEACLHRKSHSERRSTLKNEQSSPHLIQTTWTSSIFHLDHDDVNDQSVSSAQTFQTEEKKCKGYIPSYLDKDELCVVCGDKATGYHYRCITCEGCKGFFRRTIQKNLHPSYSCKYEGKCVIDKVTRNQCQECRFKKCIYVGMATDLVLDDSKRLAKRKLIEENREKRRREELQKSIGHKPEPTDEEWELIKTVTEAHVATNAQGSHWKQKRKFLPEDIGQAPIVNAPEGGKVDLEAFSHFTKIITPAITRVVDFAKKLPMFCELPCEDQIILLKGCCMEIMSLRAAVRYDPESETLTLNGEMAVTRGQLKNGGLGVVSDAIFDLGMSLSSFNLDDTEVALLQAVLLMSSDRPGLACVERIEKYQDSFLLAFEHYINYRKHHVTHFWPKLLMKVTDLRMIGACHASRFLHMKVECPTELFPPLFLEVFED
# Method in brief: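 In this cell-based screen, titrated compounds act on HEK 293 cells held in medium with 2% charcoal/dextran FBS, NEAA and pyruvate for 18 hrs at 37 C. Responses are expressed relative to T3 (10 nM) as 100% and basal DMSO as 0%.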
# [4] = qHTS assay for small molecule antagonists of retinoid X receptor alpha signaling (AID 588546; active = well fitted inhibition curve with a large enough effect in the signal ratio, with a control signal flat, not every such curve was filed as active; the % refers to the signal ratio;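 also: cells stimulated with 9-cis-retinoic acid as agonist; % is scaled to controls: 0 for no effect and ±100 for the full control effect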); details: HEK293T RXRa-UAS-bla, beta-lactamase ratio, antagonist mode; measured here: W530 green channel, cytotoxicity proxy
# Method in brief: (§1)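 Beta-lactamase reporter inhibition, read as CCF4 fluorescence ratio (ex 405, em 460/530 nm) after 2 h at RT. HEK293T UAS-bla cells, 2500/well, were stimulated with 9-cis-RA at 500 or 100 nM final alongside test compound for 18 h at 37 C.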
# [5] = target: Retinoic acid receptor RXR-alpha (Homo sapiens) (UniProt P19793); assay: as above; details: HEK293T RXRa-UAS-bla, beta-lactamase ratio, antagonist mode
# Method in brief: as §1
# [6] = target: Thyroid hormone receptor beta (Homo sapiens) (UniProt P10828); assay: qHTS assay for small molecule antagonists of thyroid hormone receptor beta signaling (AID 588547; active = well fitted inhibition curve with a large enough effect in the signal ratio, with a control signal flat, not every such curve was filed as active; the % refers to the signal ratio;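 also: cells stimulated with 0.4 nM T3 agonist during compound exposure; % is scaled to controls: 0 for no effect and ±100 for the full control effect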); details: TR-UAS-bla HEK293, beta-lactamase ratio, antagonist mode, 18 h
# Method in brief: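 TR-UAS-bla GripTite HEK293 cells in 2% charcoal/dextran FBS medium were preincubated 4 h at 37 C, given compound (0.59 nM to 92 uM) plus 0.4 nM T3 (final) for 18 h, then CCF4 for 2 h at RT; Hill fit gave IC50.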
# [7] = target: Voltage-gated inwardly rectifying potassium channel KCNH2 (Homo sapiens) (UniProt Q12809); assay: qHTS Assay for Small Molecule Inhibitors of the Human hERG Channel Activity (AID 588834); details: U2OS BacMam hERG, FluxOR thallium flux fluorescence; series mostly up to 92.2 µM;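 also: top concentration of the series differs between compounds; % is scaled to controls: 0 for no effect and ±100 for the full control effect; lower thallium flux fluorescence means stronger hERG block; nearly all actives have a fitted effect of over 50% in size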
# Chain of Voltage-gated inwardly rectifying potassium channel KCNH2 (Homo sapiens) (Q12809 whole entry, looked up): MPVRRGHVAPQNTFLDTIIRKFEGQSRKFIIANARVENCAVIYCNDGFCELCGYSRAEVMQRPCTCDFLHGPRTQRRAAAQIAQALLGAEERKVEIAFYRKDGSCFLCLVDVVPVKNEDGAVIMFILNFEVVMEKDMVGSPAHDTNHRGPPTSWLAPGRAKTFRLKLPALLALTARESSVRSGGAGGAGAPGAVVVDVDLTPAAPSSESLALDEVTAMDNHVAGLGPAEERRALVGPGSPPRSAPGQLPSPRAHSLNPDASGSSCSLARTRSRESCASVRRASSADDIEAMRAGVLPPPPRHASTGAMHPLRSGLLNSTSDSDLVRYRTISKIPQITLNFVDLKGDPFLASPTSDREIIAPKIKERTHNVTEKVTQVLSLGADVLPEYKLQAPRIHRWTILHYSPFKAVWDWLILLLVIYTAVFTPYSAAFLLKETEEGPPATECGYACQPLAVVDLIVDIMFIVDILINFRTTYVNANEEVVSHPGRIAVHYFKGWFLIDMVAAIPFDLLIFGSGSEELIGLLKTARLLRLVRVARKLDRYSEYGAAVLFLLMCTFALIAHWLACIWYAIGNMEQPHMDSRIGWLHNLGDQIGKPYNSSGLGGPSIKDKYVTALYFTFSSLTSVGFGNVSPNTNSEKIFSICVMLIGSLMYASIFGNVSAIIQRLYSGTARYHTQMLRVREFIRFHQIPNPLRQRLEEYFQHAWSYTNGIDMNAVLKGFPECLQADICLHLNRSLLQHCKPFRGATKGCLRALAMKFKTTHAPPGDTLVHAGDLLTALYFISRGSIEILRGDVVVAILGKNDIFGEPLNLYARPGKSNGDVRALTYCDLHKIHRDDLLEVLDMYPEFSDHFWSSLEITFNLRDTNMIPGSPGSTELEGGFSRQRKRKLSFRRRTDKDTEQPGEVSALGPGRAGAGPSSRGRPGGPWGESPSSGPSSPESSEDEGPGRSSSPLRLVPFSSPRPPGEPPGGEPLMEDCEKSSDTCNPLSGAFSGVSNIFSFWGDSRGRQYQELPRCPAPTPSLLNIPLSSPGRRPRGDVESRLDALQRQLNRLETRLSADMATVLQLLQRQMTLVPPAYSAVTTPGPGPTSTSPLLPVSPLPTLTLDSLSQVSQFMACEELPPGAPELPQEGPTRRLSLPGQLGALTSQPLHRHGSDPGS
# Method in brief: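 Concentration-response qHTS measuring drop in thallium-sensitive dye signal. U2OS cells carrying BacMam hERG; compound exposure ~10 min, then stimulation buffer and 2 min read at 1 sec intervals.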
# [8] = qHTS assay for small molecule agonists of the antioxidant response element (ARE) signaling pathway (AID 651741; active = well fitted activation curve with a large enough effect in the signal ratio; the % refers to the signal ratio; also: potency is read from the fitted curve at half-maximal effect; as to activation: % of control where 0% means no effect); details: HepG2 ARE-bla reporter, beta-lactamase FRET ratio, 16 h; series mostly up to 96 µM
# Method in brief: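 ARE-bla HepG2 cells (beta-lactamase reporter under ARE control) were plated at 2,000 cells/well, preincubated 5 h at 37 C/5% CO2, then treated with DMSO-dissolved compounds for 16 h at 37 C; LiveBLAzer B/G FRET substrate added, fluorescence read after 2 h at room temperature.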
# [9] = qHTS assay for small molecule activators of the p53 signaling pathway (AID 651743; active = well fitted activation curve with a large enough effect in the signal ratio, not every such curve was filed as active; the % refers to the signal ratio; also: % of control where 0% means no effect); details: HCT-116 p53RE-bla, beta-lactamase FRET ratio, 16 h; stronger effect = higher value
# Method in brief: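 p53RE-bla HCT-116 cells with a stably integrated beta-lactamase reporter under p53 response elements were plated, rested 5 hours at 37 C/5% CO2, then exposed to compounds in DMSO for 16 hours at 37 C. LiveBLAzer B/G FRET substrate was read after 2 hours at room temperature.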
# [10] = qHTS assay for small molecule activators of the nuclear factor-kappa B (NF-kB) signaling pathway (AID 651749; active = well fitted activation curve with a large enough effect in the signal ratio; the % refers to the signal ratio; also: % of control where 0% means no effect); details: NF-kB-bla ME-180 cells, beta-lactamase FRET ratio, 16 h; stronger effect = higher value
# Method in brief: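 ME-180 cells stably carrying a beta-lactamase reporter under an NF-kB response element were exposed to compound or DMSO vehicle for 16 hr at 37C, 5% CO2. Pathway activation was read by FRET, since reporter expression disrupts FRET.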
# [11] = qHTS assay for small molecule disruptors of the mitochondrial membrane potential - 5 hr assay (AID 651755; calls by dose curve; also: nearly all actives have a fitted effect of over 40% in size; also: potency is read from the fitted curve at half-maximal effect); details: JC-1-type ratio dye; series mostly up to 92.2 µM
# Method in brief: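 HepG2 cells, attached overnight at 37C, were exposed to compound or DMSO for 5 hr at 37C, 5% CO2. Mito-MPS dye was then added for 30 min, and fluorescence read at 490/535 nm (monomers) and 540/590 nm (aggregates).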
# [12] = qHTS assay to identify small molecules that stimulate interleukin-8 (IL-8) secretion (AID 651758; active = well fitted activation curve with a large enough effect in the signal ratio; the % refers to the signal ratio; also: 0% is about no effect); details: HTRF ratio (665/615); series mostly up to 92.2 µM
# Method in brief: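 THP-1, 2000 cells/well; cpd 16 h, 37 C; add cryptate + XL665 anti-IL-8 Abs; RT 1-3 h; TR-FRET read.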
# [13] = qHTS assay for environmental chemicals that activate the Aryl hydrocarbon Receptor (AhR) signaling pathway (AID 651777); details: 1A2-DRE human hepatoma cells, luciferase, 24 h; activation: stronger effect = higher value; also: % of control where 0% means no effect; nearly all actives have a fitted effect of over 15% in size
# Method in brief: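 Human hepatoma 1A2-DRE cells, stably carrying a dioxin response element and CYP1A2 promoter driving luciferase, were exposed to compounds for 24 hr at 37 C and 5% CO2. Luciferase signal was then read after 30 min One-Glo at room temperature.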
# [14] = target: Peroxisome proliferator-activated receptor alpha (Homo sapiens) (UniProt Q07869); assay: qHTS assay for small molecule agonists of the peroxisome proliferator-activated receptor alpha (PPARalpha) signaling pathway (AID 651778); details: PathHunter PPARalpha complementation, chemiluminescence, 6 h; stronger effect = higher value; also: % of control where 0% means no effect
# Chain of Peroxisome proliferator-activated receptor alpha (Homo sapiens) (Q07869 whole entry, looked up): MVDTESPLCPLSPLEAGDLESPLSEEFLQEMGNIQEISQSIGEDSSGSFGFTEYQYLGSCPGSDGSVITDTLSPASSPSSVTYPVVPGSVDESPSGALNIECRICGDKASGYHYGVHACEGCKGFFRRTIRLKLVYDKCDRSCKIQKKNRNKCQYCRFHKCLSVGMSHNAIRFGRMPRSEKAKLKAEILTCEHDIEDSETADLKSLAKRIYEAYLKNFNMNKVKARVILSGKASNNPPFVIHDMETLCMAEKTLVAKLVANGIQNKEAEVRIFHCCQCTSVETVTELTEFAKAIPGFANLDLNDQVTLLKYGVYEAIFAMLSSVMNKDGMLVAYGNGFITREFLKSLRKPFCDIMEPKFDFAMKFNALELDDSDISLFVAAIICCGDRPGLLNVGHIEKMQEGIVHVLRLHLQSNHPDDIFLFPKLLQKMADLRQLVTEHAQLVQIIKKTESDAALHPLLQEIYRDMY
# Method in brief: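 Cells plated at 2,000/well and held overnight at 37 C, 5% CO2, then compound added by pin tool for 6 hr; after PathHunter detection reagent and 60 min at room temperature, chemiluminescence from enzyme complementation was read.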
# [15] = target: Nuclear receptor ROR-gamma (Homo sapiens) (UniProt P51449); assay: qHTS assay for small molecule antagonists of the retinoid-related orphan receptor gamma (ROR-gamma) signaling pathway (AID 651802); details: ROR-gamma antagonist cell reporter assay; series mostly up to 92.2 µM; also: % is scaled to controls: 0 for no effect and ±100 for the full control effect; nearly all actives have a fitted effect of over 60% in size
# Chain of Nuclear receptor ROR-gamma (Homo sapiens) (P51449 whole entry, looked up): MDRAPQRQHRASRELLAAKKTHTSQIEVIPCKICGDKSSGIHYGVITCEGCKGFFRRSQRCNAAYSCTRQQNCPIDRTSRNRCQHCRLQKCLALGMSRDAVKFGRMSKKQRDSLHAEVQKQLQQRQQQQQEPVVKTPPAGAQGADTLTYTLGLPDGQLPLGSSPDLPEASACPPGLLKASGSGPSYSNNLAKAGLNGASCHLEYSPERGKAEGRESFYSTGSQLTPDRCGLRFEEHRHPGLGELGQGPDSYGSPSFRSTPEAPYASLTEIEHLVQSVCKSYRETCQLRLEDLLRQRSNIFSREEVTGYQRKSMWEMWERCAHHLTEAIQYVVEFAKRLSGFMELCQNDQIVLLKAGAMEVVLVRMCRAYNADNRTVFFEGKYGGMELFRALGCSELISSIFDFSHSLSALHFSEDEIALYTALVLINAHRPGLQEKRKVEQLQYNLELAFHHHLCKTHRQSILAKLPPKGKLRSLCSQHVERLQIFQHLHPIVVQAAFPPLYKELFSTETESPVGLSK
# Method in brief: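 CHO cells carrying TET-inducible ROR-gamma and an ROR response element–luciferase reporter were exposed to compound, then induced with doxycycline. After 16hr at 37C, luminescence was read; lower signal indicates antagonism.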
# [16] = qHTS assay for small molecule agonists of the antioxidant response element (ARE) signaling pathway measured by Nrf2-dependant transcriptional activity (AID 720636; active = well fitted curve in the direction sought with a large enough effect in the repeat runs; an effect the other way counts as inactive or inconclusive; also: % of control where 0% means no effect); details: ARE-luc HepG2, Nrf2 luciferase reporter, 16 h; series mostly up to 92.4 µM
# Method in brief: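 ARE-luc HepG2 cells carrying an Nrf2-responsive luciferase reporter were plated in medium with 1% dialyzed FBS, left 6 hr at 37 C to attach, then exposed to compound for 16 hr. Luciferase luminescence was read after ONE-Glo addition.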
# [17] = qHTS assay for small molecule antagonists of the retinoid-related orphan receptor gamma (ROR-gamma) signaling pathway - cell viability counter screen (AID 720652; active = well fitted curve in the direction sought with a large enough effect in the repeat runs; an effect the other way counts as inactive or inconclusive;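 also: compound exposure lasted 16 hr before ATP read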; also: potency is read from the fitted curve at half-maximal effect); details: RORgamma reporter cell line viability counter screen; series mostly up to 92.2 µM
# Method in brief: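 Counter screen in CHO cells carrying TET-inducible ROR-gamma and an ROR response element-luciferase reporter; cells plated 5 hr, compound pinned, doxycycline added, then 16 hr at 37 C. Viability read as intracellular ATP by CellTiter-Glo luminescence.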
# [18] = qHTS assay for small molecule agonists of the antioxidant response element (ARE) signaling pathway measured by Nrf2-dependant transcriptional activity - cell viability counter screen (AID 720653; active = well fitted curve in the direction sought with a large enough effect in the repeat runs; an effect the other way counts as inactive or inconclusive; also: % is scaled to controls: 0 for no effect and ±100 for the full control effect); details: ARE-bla HepG2 viability, CellTiter-Glo ATP luminescence, 16 h; stronger effect = lower value
# Method in brief: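 ARE-bla HepG2 cells (2,000/well) rested 5 hrs at 37C/5% CO2, then exposed to compounds in DMSO for 16 hrs. Viability was read in the same wells as intracellular ATP by luminescence, 30 min at room temperature after reagent addition.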
# [19] = qHTS assay for small molecule disruptors of the mitochondrial membrane potential - 1 hr assay (AID 651754; calls by dose curve; also: nearly all actives have a fitted effect of over 35% in size; also: potency is read from the fitted curve at half-maximal effect); details: series mostly up to 92.2 µM
# Method in brief: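 HepG2 cells, attached overnight at 37C, were exposed to compound or DMSO vehicle for 1 hr at 37C, 5% CO2, then stained with Mito-MPS dye for 30 min. Red aggregate versus green monomer fluorescence reports membrane potential.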
# [20] = target: Tumor necrosis factor (Homo sapiens) (UniProt P01375); assay: qHTS assay to identify small molecules that stimulate Tumor Necrosis Factor-alpha (TNF-alpha) secretion (AID 651757; active = well fitted curve in the direction sought with a large enough effect in the signal ratio; the % refers to the signal ratio; also: 0% is about no effect); details: Human cells, HTRF 665/615 ratio; series mostly up to 92.2 µM
# Chain of Tumor necrosis factor (Homo sapiens) (P01375 whole entry, looked up): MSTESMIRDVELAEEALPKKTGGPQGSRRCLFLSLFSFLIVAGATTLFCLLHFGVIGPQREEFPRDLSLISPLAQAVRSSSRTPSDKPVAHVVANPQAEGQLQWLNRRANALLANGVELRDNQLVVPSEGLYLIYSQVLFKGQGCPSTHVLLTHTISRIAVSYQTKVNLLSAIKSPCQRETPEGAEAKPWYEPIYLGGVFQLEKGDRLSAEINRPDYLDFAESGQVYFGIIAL
# Method in brief: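 THP-1 cells were exposed to compounds for 17 hrs at 37 C, after which secreted TNF-alpha was measured by homogeneous HTRF (TR-FRET) using cryptate- and XL665-labeled anti-TNF-alpha antibodies, read after 3 hr at room temperature.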
SMILES,max response [1],outcome [2],outcome [3],max response [4],max response [5],activity change % (negative = inhibition) [6],Potency [7],Potency [8],activation [9],activation [10],Potency [11],Potency [12],activation [13],max response [14],Potency [15],outcome [16],Potency [17],max response [18],Potency [19],Potency [20]
O=C1OC(=O)c2cc([N+](=O)[O-])ccc21,18.2%,inactive,inactive,10.4%,1.57% (inactive),7.82% (inactive),inactive,inactive,1.53% (inactive),-0.857% (inactive),inactive,inactive,-0.234% (inactive),-4.48% (inactive),inactive,inactive,inactive,-1.02% (inactive),–,–
Nc1cc(Cl)c([N+](=O)[O-])cc1O,-11.8%,inactive,inactive,-8.58%,-8.94% (inactive),14.2% (inactive),inactive,8.41 µM (active),-0.259% (inactive),0.0071% (inactive),33.5 µM (active),–,–,-6.88% (inactive),inactive,–,inactive,-1.27% (inactive),33.5 µM (active),–
C1CCCC1,-15.2%,inactive,inactive,-15.6%,-5.52% (inactive),-1.41% (inactive),inactive,inactive,-0.131% (inactive),–,inactive,inactive,0.0008% (inactive),5.92% (inactive),inactive,inactive,inactive,-4.11% (inactive),inactive,inactive
OC(CCl)CCl,-16.7%,inactive,inactive,-12.4%,-2.39% (inactive),2.68% (inactive),inactive,inactive,-1.36% (inactive),1.2% (inactive),inactive,–,0.26% (inactive),-0.528% (inactive),inactive,inactive,inactive,16.1% (inactive),–,inactive
O=C(O)c1ccccc1Cl,0.58%,inactive,inactive,6.35%,2.61% (inactive),-4.08% (inactive),inactive,inactive,-4.07% (inactive),-0.473% (inactive),inactive,inactive,–,-0.83% (inactive),–,inactive,inactive,-0.91% (inactive),–,inactive
CC(=O)c1nccs1,4.76%,inactive,inactive,-5.53%,-9.7% (inactive),1.64% (inactive),inactive,inactive,-4.02% (inactive),–,inactive,inactive,–,-1.62% (inactive),inactive,inactive,inactive,25.7% (inactive),inactive,inactive
Clc1ccc(Cl)c(Cl)c1Cl,-17% and 0.458%,inactive,inactive,6.74% and -2.64%,10.9% (inactive) and -11.3% (inactive),26.9% (inactive),inactive,inactive,-4.49% (inactive) and 4.59% (inactive),0.56% (inactive) and -0.536% (inactive),–,–,0.208% (inactive) and -1.37% (inactive),-7.17% (inactive) and 0.0854% (inactive),inactive,inactive,inactive,13.5% (inactive) and -3.85% (inactive),–,inactive
Cc1ccc2c(c1[N+](=O)[O-])C(=O)c1ccccc1C2=O,-1.88%,inactive,inactive,-5.46%,-0.36% (inactive),-11.5% (inactive),inactive,11.9 µM (active),7.91% (inactive),-0.166% (inactive),–,–,–,-3.62% (inactive),–,–,inactive,-12.9% (inactive),1.88 µM (active),inactive
CCCCC/C=C/C=C/C=O,-6.95% and 20%,inactive,inactive,-1.35% and -13.3%,1.5% (inactive) and -3.35% (inactive),6.77% (inactive) and -0.205% (inactive),inactive,48.6 µM (active),-11.3% (inactive),-1.4% (inactive) and -2.02% (inactive),inactive,–,0.997% (inactive) and -0.836% (inactive),-2.99% (inactive) and -1.24% (inactive),–,inactive,23.7 µM (active),-0.854% (inactive) and -5.85% (inactive),–,inactive
CC1CCC2CC1C2(C)C (stereo not drawn),-0.475%,inactive,inactive,8.6%,9.66% (inactive),12.3% (inactive),inactive,inactive,-0.467% (inactive),-0.9% (inactive),–,inactive,–,-3.48% (inactive),inactive,inactive,inactive,1.21% (inactive),inactive,inactive
CCC(O)C(C)(C)C (stereo not drawn),-3.08%,inactive,inactive,-1.12%,-2.9% (inactive),9.28% (inactive),inactive,inactive,-0.0168% (inactive),-0.45% (inactive),inactive,–,0.48% (inactive),-0.805% (inactive),inactive,inactive,inactive,-4.91% (inactive),–,inactive
CC(CCl)OC(C)CCl (stereo not drawn),2.52%,inactive,inactive,-11.8%,19.4% (inactive),-2.31% (inactive),inactive,inactive,-3.45% (inactive),0.22% (inactive),–,inactive,–,4.09% (inactive),–,inactive,inactive,6.29% (inactive),inactive,inactive
